Results reported in PubChem BioAssay (NCATS).
“And” between values parts separate entries of the source, which are not always exact repeats. Equal entries are not always repeated. Records with an inconclusive call do not appear. Some compounds were tested as several samples or in several runs, with calls that do not always agree. The source made the active and inactive calls. The call rests on the fitted dose curve; in most records, active means well fitted curve in the direction sought with a large enough effect; inconclusive means small, poorly fitted or top-dose-only effect, or another doubt; inactive means no such curve, though single readings can be large; an effect the other way counts as inactive or inconclusive.

Tests used:
CRL-7250 = normal cell line; experiment: Cytotoxic Profiling of Annotated Libraries Using Quantitative High-Throughput Screening (AID 1296008); details: Five cell lines viability, CellTiter-Glo ATP luminescence, 48-72 h; max response: hits give low values; further: nearly all actives have a fitted effect of over 60% in size; further: potency means the concentration at half of the fitted maximal effect
Outline: (§1)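 Cytotoxicity was measured as CellTiter-Glo ATP luminescence, read after 10 min at room temperature. Compound treatment of the cells lasted 48 or 72 hr at 37 degrees Celsius in a qHTS format.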

HaCat [1] = experiment: as above; details: Five cell lines viability, CellTiter-Glo ATP luminescence, 48-72 h; max response: hits give low values
Outline: as §1

KB-3-1 = experiment: as above; details: Five cell lines viability, CellTiter-Glo ATP luminescence, 48-72 h; max response: hits give low values
Outline: as §1

NIH3T3 [2] = experiment: as above; details: Five cell lines viability, CellTiter-Glo ATP luminescence, 48-72 h; max response: hits give low values
Outline: as §1

HACAT [3] = experiment: qHTS assay to identify novel small-molecules to repurpose for Merkel cell carcinoma treatment (AID 1296009); details: MCC and control cell lines, CellTiter-Glo viability, 72 h; at 44.8 µM (top of the series) unless noted; further: nearly all actives have a fitted effect of over 60% in size; further: potency means the concentration at half of the fitted maximal effect
Outline: (§2)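 72 hr, 37 degree celsius; NPC 8-pt / MIPE 11-pt dose response; compound pinned in DMSO; CellTiter-Glo, 10 min RT, luminescence; normalized to no-cell and DMSO controls.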

HEK293T = experiment: as above; details: MCC and control cell lines, CellTiter-Glo viability, 72 h; at 44.8 µM (top of the series) unless noted
Outline: as §2

MCC-13 = experiment: as above; details: MCC and control cell lines, CellTiter-Glo viability, 72 h; series mostly up to 46 µM
Outline: as §2

MCC-26 = experiment: as above; details: MCC and control cell lines, CellTiter-Glo viability, 72 h; series mostly up to 46 µM
Outline: as §2

MKL-1 = experiment: as above; details: MCC and control cell lines, CellTiter-Glo viability, 72 h; series mostly up to 46 µM
Outline: as §2

MKL-2 = experiment: as above; details: MCC and control cell lines, CellTiter-Glo viability, 72 h; series mostly up to 46 µM
Outline: as §2

UISO = experiment: as above; details: MCC and control cell lines, CellTiter-Glo viability, 72 h; series mostly up to 46 µM
Outline: as §2

WaGa = experiment: as above; details: MCC and control cell lines, CellTiter-Glo viability, 72 h; series mostly up to 46 µM
Outline: as §2

C33A = experiment: Primary qHTS to identify gynecologic anti-cancer compounds using libraries of approved drugs and bioactive compounds (AID 1345084); details: Gynecologic cancer cell panel viability, ATPlite luminescence, 48 h; series mostly up to 57.5 µM; further: nearly all actives have a fitted effect of over 55% in size
Outline: (§3)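 Cytotoxicity screen measuring ATP content by luciferase luminescence. Each compound is applied at five concentrations for 48 h at 37 C with 5% CO2.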

CAOV3 = experiment: as above; details: Gynecologic cancer cell panel viability, ATPlite luminescence, 48 h; series mostly up to 57.5 µM
Outline: as §3

CASKI = experiment: as above; details: Gynecologic cancer cell panel viability, ATPlite luminescence, 48 h; series mostly up to 57.5 µM
Outline: as §3

NIH3T3 [4] = experiment: qHTS assay to identify novel small-molecules to repurpose for Merkel cell carcinoma treatment (AID 1296009); details: MCC and control cell lines, CellTiter-Glo viability, 72 h; series mostly up to 44.8 µM; further: nearly all actives have a fitted effect of over 60% in size; further: potency means the concentration at half of the fitted maximal effect
Outline: as §2
On the % scale 0 is the no-effect control and ±100 the full control effect.

O=c1cc(-c2ccc(O)c(O)c2)oc2cc(O)cc(O)c12
inactive: max response (CRL-7250) 4.28% | outcome (HaCat [1]) | outcome (KB-3-1) | max response (NIH3T3 [2]) 3.33% | outcome (HACAT [3]) | outcome (HEK293T) | Potency (MCC-13) | Potency (MCC-26) | Potency (MKL-1) | Potency (MKL-2) | Potency (UISO)

COC1CCC(C(=O)c2ccc3nc4c(cc3c2)CCCO4)CC1 (configuration not stated)
inactive: outcome (CRL-7250) | outcome (HaCat [1]) | max response (KB-3-1) -15.4% | max response (NIH3T3 [2]) -7.67% | outcome (HACAT [3]) | Potency (MCC-13) | Potency (MCC-26) | Potency (MKL-1) | Potency (MKL-2) | Potency (WaGa)

COc1ccc(Cn2ccc3ccc(C(=O)NO)cc32)cc1
inactive: max response (CRL-7250) -16.1% and -2.36% | max response (HaCat [1]) -11.8% | outcome (HaCat [1]) | max response (KB-3-1) 8.71% | outcome (KB-3-1) | outcome (HACAT [3]) | Potency (MCC-13) | Potency (MCC-26) | Potency (MKL-2) | Potency (C33A) | Potency (CAOV3) | Potency (CASKI)

CC=C1C2C=C(C)CC1(N)c1ccc(=O)[nH]c1C2 (configuration not stated)
inactive: max response (CRL-7250) 3.51% | outcome (HaCat [1]) | max response (KB-3-1) 3.2% | max response (NIH3T3 [2]) -12.9% | outcome (HACAT [3]) | Potency (MCC-13) | Potency (MCC-26) | Potency (MKL-1) | Potency (MKL-2) | Potency (UISO) | Potency (WaGa)

CCCCN(CCCC)CC(O)c1cc(Cl)cc2c1-c1ccc(Cl)cc1C2=Cc1ccc(Cl)cc1 (configuration not stated)
inactive: max response (CRL-7250) -1.5% | outcome (HaCat [1]) | max response (KB-3-1) 3.8% | outcome (NIH3T3 [2]) | outcome (HACAT [3]) | Potency (MCC-13) | Potency (MCC-26) | Potency (MKL-1) | Potency (MKL-2) | Potency (NIH3T3 [4]) | Potency (UISO) | Potency (WaGa)

CN(C)CCOc1ccc(-c2nc(-c3ccc4c(c3)CCC4=NO)c(-c3ccncc3)[nH]2)cc1
inactive: outcome (CRL-7250) | outcome (HaCat [1]) | max response (KB-3-1) 2.27% | max response (NIH3T3 [2]) 1.65% | outcome (HACAT [3]) | Potency (MCC-13) | Potency (MCC-26) | Potency (UISO)
active: Potency (MKL-2) 14.8 µM

Cc1ccc(C2=Nc3ccc(Cl)cc3OC2)cc1
inactive: outcome (CRL-7250) | outcome (HaCat [1]) | max response (KB-3-1) 5.39% | max response (NIH3T3 [2]) -2.62% | outcome (HACAT [3]) | Potency (MCC-13) | Potency (MCC-26)
active: Potency (MKL-1) 14.8 µM

CCN1CCC(n2cc(CNc3cc(Cl)c4ncc(C#N)c(Nc5ccc(F)c(Cl)c5)c4c3)nn2)CC1
active: Potency (KB-3-1) 18.4 µM
inactive: max response (CRL-7250) -1.92% and -4.77% | max response (HaCat [1]) -29.2% and -4.6% | max response (NIH3T3 [2]) 2.53% | outcome (NIH3T3 [2]) | Potency (MCC-13) | Potency (MCC-26) | Potency (MKL-1) | Potency (NIH3T3 [4]) | Potency (WaGa) | Potency (C33A) | Potency (CASKI)

CCCCC[C@H](O)C=C[C@H]1[C@H](O)CC(=O)[C@H]1CC=CCCCC(=O)O
inactive: max response (CRL-7250) 2.95% | outcome (HaCat [1]) | outcome (KB-3-1) | max response (NIH3T3 [2]) -18.8% | outcome (HACAT [3]) | Potency (MCC-13) | Potency (MCC-26) | Potency (C33A) | Potency (CAOV3) | Potency (CASKI)
active: Potency (MKL-2) 16.6 µM

C[C@@H]1CCO[C@H]2Cn3cc(C(=O)NCc4ccc(F)cc4F)c(=O)c(O)c3C(=O)N12
active: Potency (NIH3T3 [2]) 20.6 µM
inactive: outcome (CRL-7250) | outcome (HaCat [1]) | max response (KB-3-1) -10.6% and -26.2% | max response (NIH3T3 [2]) -1.73% | outcome (HACAT [3]) | Potency (MCC-13) | Potency (MCC-26) | Potency (UISO)

C[C@]12CC[C@@H]3c4ccc(O)cc4CC[C@H]3[C@H]1[C@@H](O)[C@@H](O)[C@H]2O
inactive: max response (CRL-7250) 0.316% | outcome (HaCat [1]) | outcome (KB-3-1) | outcome (NIH3T3 [2]) | outcome (HACAT [3]) | outcome (HEK293T) | Potency (MCC-13) | Potency (MCC-26) | Potency (MKL-1) | Potency (NIH3T3 [4]) | Potency (UISO) | Potency (WaGa)

O=[N+]([O-])c1ccc(Nc2ccccc2-c2ccccc2)c2nonc12
inactive: max response (CRL-7250) -7.85% | outcome (HaCat [1]) | max response (KB-3-1) -18.3% | max response (NIH3T3 [2]) -25.2% | outcome (HACAT [3]) | Potency (MCC-13) | Potency (MCC-26) | Potency (MKL-1) | Potency (MKL-2) | Potency (UISO) | Potency (WaGa)

Cc1nc(C(=O)NCC(=O)O)c(O)c2ccc(Oc3ccccc3)cc12
inactive: max response (CRL-7250) -26.8% | outcome (HaCat [1]) | max response (KB-3-1) -6.73% and -11.5% | max response (NIH3T3 [2]) -5.42% and -6% | outcome (HACAT [3]) | Potency (MCC-13) | Potency (MCC-26) | Potency (MKL-1) | Potency (MKL-2) | Potency (UISO) | Potency (WaGa) | Potency (C33A) | Potency (CAOV3) | Potency (CASKI)
